# Source: paper PMC7819943, “Rice protein-binding microarrays: a tool to detect cis-acting elements near promoter regions in rice”
# Over roughly 68,000 sequences, “fluorescence intensity (a.u.)” has its median near 9,100; the highest 2% begin near 16,000. Many of the other results were omitted from the sample, so the highest values are more common in it than they were.
# Biological target: OsWRKY34 (Oryza sativa, UniProt Q0JBA9 1-250)
# Assay: protein-binding microarray (RPBM); PBS, 2% BSA, 51.3 ng/ul salmon testes DNA, 50 uM zinc acetate, 200 nM TF, 25 C, 1 h; high values mean tight binding
# Conditions: protein: recombinant; tags: N-terminal polyhistidine and DsRed monomer fusion (pET32a); label: CyDye5-dUTP incorporated in the synthesized complementary strand; 3' TTTTT single-stranded linker to array surface; dsDNA, one strand shown
# Method in brief: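 Ni–NTA purification followed expression in E. coli BL21-CodonPlus of transcription factors fused N-terminally to a polyhistidine tag and DsRed. At 200 nM in PBS with 2% BSA, salmon testes DNA and 50 µM zinc acetate, the protein was incubated for 1 h at 25 °C with a custom Agilent array that had been primer-extended with Cy5-dUTP and blocked with 2% BSA. After washing, the array was read on an Axon 4000B scanner. The binding signal is per-feature fluorescence intensity in arbitrary units.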
# Chain of OsWRKY34 (Q0JBA9 entry or part of it): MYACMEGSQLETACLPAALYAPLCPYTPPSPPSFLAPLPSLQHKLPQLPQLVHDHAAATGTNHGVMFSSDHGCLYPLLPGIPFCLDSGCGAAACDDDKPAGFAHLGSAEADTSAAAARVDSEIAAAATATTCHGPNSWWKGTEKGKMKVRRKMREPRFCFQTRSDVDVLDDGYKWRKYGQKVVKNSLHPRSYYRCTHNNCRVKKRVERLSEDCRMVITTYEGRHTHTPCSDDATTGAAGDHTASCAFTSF
row,Sequence,binding signal
1,TTAAATAAGACAAATGGTCAAACATGTGCTAAAAAGTCAACGGAGTCACCTAGTGCAG,10600 fluorescence intensity (a.u.)
2,TCCCTCTCTCTCTCTCTCTTCGTTTCCGCGCGCGCGCGCGCGGAGTCACCTAGTGCAG,9340 fluorescence intensity (a.u.)
3,GCGGCTGGGGTTGCGGTGCAATCTGGGGCGGGGATGCGAACGGAGTCACCTAGTGCAG,17100 fluorescence intensity (a.u.)
4,ACGGTGCCGAACGAGCTTGGGGATGGGGACGGCGGCGGGGCGGAGTCACCTAGTGCAG,10200 fluorescence intensity (a.u.)
5,CGTGAGGAATGGGATTTTTATTTTGCTGGTTACTGTTTGACGGAGTCACCTAGTGCAG,10000 fluorescence intensity (a.u.)
6,GGGGTAATTTCTCTGTGTTTTGAGTTGAGGGAGATAATTCCGGAGTCACCTAGTGCAG,16900 fluorescence intensity (a.u.)
7,ATTTGGGGTTTGGATACTTGAACTTTATTTTGACTTCTGACGGAGTCACCTAGTGCAG,14000 fluorescence intensity (a.u.)
8,GTGATTGGATGGGTAGTGGAGACAGGTGGGAAAAATGAATCGGAGTCACCTAGTGCAG,8510 fluorescence intensity (a.u.)
9,TTTTTTTGTGTTTTGCAATTTTATGTTTTGCACTTATTTTCGGAGTCACCTAGTGCAG,8070 fluorescence intensity (a.u.)
10,GTATTATGGGTGGAGGCGGGCGGCTGAGCTGTTCCTGGGCCGGAGTCACCTAGTGCAG,8880 fluorescence intensity (a.u.)
11,GTTCCAGCCGCGTTTCCTCTCGCGGCGGCCTCGCCATTTCCGGAGTCACCTAGTGCAG,9070 fluorescence intensity (a.u.)
12,TTTTATTCAATATATGTATATAGGTATCTTTGGTTGTTTTCGGAGTCACCTAGTGCAG,8320 fluorescence intensity (a.u.)
13,CTCTCACACCGTGCCATATCCCGAACATCCCTTGATCGAACGGAGTCACCTAGTGCAG,9530 fluorescence intensity (a.u.)
14,AGGAGTGTCTGGTTGGTTTCCGGGGTGTGTTGGGTGACTCCGGAGTCACCTAGTGCAG,29500 fluorescence intensity (a.u.)
15,GCCATCCTCCGCGACGCACATCGTCCGTCCCACCACGATGCGGAGTCACCTAGTGCAG,10400 fluorescence intensity (a.u.)
16,GTGGCAATGCAAACTCGTCTTGGAACCCACTGCTTTGCCTCGGAGTCACCTAGTGCAG,8192 fluorescence intensity (a.u.)
17,GTTGTTTGGTTGCGTGAGGAGAGGAGGAGGAGGAGGAGGACGGAGTCACCTAGTGCAG,8200 fluorescence intensity (a.u.)
18,CGCGCCGCCCGCCGTCCCCATGCCACCGCGCTGCCCGCCGCGGAGTCACCTAGTGCAG,10200 fluorescence intensity (a.u.)
19,GTGGTGGCGGTGGAGGTGGAGGTGGAGGCGCCGTGGTGCGCGGAGTCACCTAGTGCAG,12600 fluorescence intensity (a.u.)
20,AACAAACCAACCTAGGATACTACTGTCAATTTTCACAACCCGGAGTCACCTAGTGCAG,9280 fluorescence intensity (a.u.)
21,ATTGCCGTTTATATTTGGTCAAATTTAAACGTTTTCTTTTCGGAGTCACCTAGTGCAG,8020 fluorescence intensity (a.u.)

row,Sequence,binding signal
1,GTTTCAAAATATTTGACACCGTTGACTTTTTAGTACGTGTCGGAGTCACCTAGTGCAG,19100 fluorescence intensity (a.u.)
2,GTTGTATAGGTTGGTTTTTTATGTATGACGCCGTTGACTTCGGAGTCACCTAGTGCAG,17100 fluorescence intensity (a.u.)
3,GGCGCCGGGGTGGGGTGGTGCTGGAGCCACCGGAGGAGCGCGGAGTCACCTAGTGCAG,9730 fluorescence intensity (a.u.)
4,ACTTCCCATTGTTGTTGCCATCGCCGCCGCCGCCGCCGCCCGGAGTCACCTAGTGCAG,12200 fluorescence intensity (a.u.)
5,AAAGGAATGGCCCAAATAAACAAGTTTTTTCCTAAAATAACGGAGTCACCTAGTGCAG,63000 fluorescence intensity (a.u.)
6,GCTGTTGACTTTCGACCTACGTTTGACCATTCGTTTTATTCGGAGTCACCTAGTGCAG,20600 fluorescence intensity (a.u.)
7,GAATTGTTGACCACGTGTTTCTGTTTGGACTCCTTTTTTTCGGAGTCACCTAGTGCAG,16400 fluorescence intensity (a.u.)
8,TCTCCTCCCTCGTTTCTCCTGACACGCTCTCATCCTACAACGGAGTCACCTAGTGCAG,8660 fluorescence intensity (a.u.)
9,GGTTTCTTGGATTGGGCTGTGGCTGGCGTTGGTCGGAGGACGGAGTCACCTAGTGCAG,19100 fluorescence intensity (a.u.)
10,TATATATATATATATATATATATATATATATAAGGTTTGACGGAGTCACCTAGTGCAG,17300 fluorescence intensity (a.u.)
11,CGGGGATGGAGGTGGTGGTGAGGCTGGCGACGGCGGGCCGCGGAGTCACCTAGTGCAG,12100 fluorescence intensity (a.u.)
12,AGTTACCGTTCTAGTCAGGGGCGGATCCAGCGTGGGGCGGCGGAGTCACCTAGTGCAG,12600 fluorescence intensity (a.u.)
13,AATCAGATGGAGAGTTGGTTATATGGGTGTTTGGAGAGTTCGGAGTCACCTAGTGCAG,8410 fluorescence intensity (a.u.)
14,GGTGTTTGGTTGGAGGGATTAAAGTGGGGCTAAACTTTAGCGGAGTCACCTAGTGCAG,9950 fluorescence intensity (a.u.)
15,CACATATTGATCTATTCTACTAAATTTTTTTTATGACTTTCGGAGTCACCTAGTGCAG,8630 fluorescence intensity (a.u.)
16,ATCCATCCATCTATTCGCTTCCCTTTCCTTGCACCTCTGCCGGAGTCACCTAGTGCAG,9050 fluorescence intensity (a.u.)
17,ATGCGGATCTGAGTGGTGGTGGTGGTGGACTGGTGGTTGCCGGAGTCACCTAGTGCAG,11000 fluorescence intensity (a.u.)
18,TAGGTGGTGTTTGGTTTATGGATCAGGTGGGTTGGGTTGGCGGAGTCACCTAGTGCAG,8740 fluorescence intensity (a.u.)
19,ACCCGAGATCTGATTCACTACCGCCGCCGGATCAAGCCACCGGAGTCACCTAGTGCAG,8320 fluorescence intensity (a.u.)
20,GACCTTATTTGCATTGATTGACCTTATTTGCATTGATTTTCGGAGTCACCTAGTGCAG,19700 fluorescence intensity (a.u.)
21,CCATCGCCATTGACACGGACACCTTACCTGTCACAAAGAACGGAGTCACCTAGTGCAG,8160 fluorescence intensity (a.u.)

row,Sequence,binding signal
1,AGGACGATGGGCGCGATGGGATTTGTTCTTGACTGTTTTACGGAGTCACCTAGTGCAG,12000 fluorescence intensity (a.u.)
2,TGCTTTGGTTGTCTTCTTTATCTAGAAGGCTTTGATTGCTCGGAGTCACCTAGTGCAG,9520 fluorescence intensity (a.u.)
3,TTATTATGGTTATATTGTACTAATTCATTGTCCAGGTTTTCGGAGTCACCTAGTGCAG,8430 fluorescence intensity (a.u.)
4,TTCCGTTTCTGTTCCGTTTGGTTTTTCCTTGTTCTTTCGGCGGAGTCACCTAGTGCAG,12900 fluorescence intensity (a.u.)
5,ACTATTACTACCTCAGTTTTGAAATGTATGACGTTGACTTCGGAGTCACCTAGTGCAG,11000 fluorescence intensity (a.u.)
6,TTTTTTTTTCATCGATGCTTATTTTTTCAGCCTTTACTTTCGGAGTCACCTAGTGCAG,8640 fluorescence intensity (a.u.)
7,TGCCGTTGATTTTTTTTTAAACATGTTTGACCGTTCGTCTCGGAGTCACCTAGTGCAG,14900 fluorescence intensity (a.u.)
8,GGTTTTCATGGTGCTGTGGATGTTCACTAGCTTTGGAGGGCGGAGTCACCTAGTGCAG,10900 fluorescence intensity (a.u.)
9,GGTTAGGTGGCATTTGAATTTAAAACGTATATGTGGACTCCGGAGTCACCTAGTGCAG,13900 fluorescence intensity (a.u.)
10,AGTATCAAGCGATACAGGAGCTCCTCACTCCATCTCTCTACGGAGTCACCTAGTGCAG,8330 fluorescence intensity (a.u.)
11,TCTACGGGTATCCCGCGTCGACAATATTCCCATGCATTTACGGAGTCACCTAGTGCAG,10900 fluorescence intensity (a.u.)
12,GCATTTCCAGGCCCACGGAAGCCACGCTTCTTCTCCAGCGCGGAGTCACCTAGTGCAG,8060 fluorescence intensity (a.u.)
13,CGACATCTCTGAAACATTTCTCCTCGACCACGGCAACCCACGGAGTCACCTAGTGCAG,8630 fluorescence intensity (a.u.)
14,ATTGGGGCGGCGGTGGCGGGCTAGGGTTTCGTAGATTCGACGGAGTCACCTAGTGCAG,9960 fluorescence intensity (a.u.)
15,CCATGGCGGGGTGTATTGTTGTTGTATTTGGGGTTCTGGTCGGAGTCACCTAGTGCAG,19200 fluorescence intensity (a.u.)
16,GTGCGAGCTGCGCCCGTGTGATGTGGGCGGGTGGGTGTTCCGGAGTCACCTAGTGCAG,16900 fluorescence intensity (a.u.)
17,GTGGGATTAGGATTGGAAAATGAATGAAGGGTTAGAATTACGGAGTCACCTAGTGCAG,8560 fluorescence intensity (a.u.)
18,AGTTGTGGAGCTGTCTAAACCCATCTCTACTTCTCTACTTCGGAGTCACCTAGTGCAG,8200 fluorescence intensity (a.u.)
19,AGATGACGCCGTTGACTTTTTATCACATGTTTAACCATTCCGGAGTCACCTAGTGCAG,42300 fluorescence intensity (a.u.)
20,GATCCGACTCCTACTTCTAACGTAGATTTTCGGCCTTTATCGGAGTCACCTAGTGCAG,8370 fluorescence intensity (a.u.)
21,CAACGGCGGTGGCGGCGGCGGCGGCGGCGGGGCGGCGTCGCGGAGTCACCTAGTGCAG,8370 fluorescence intensity (a.u.)

row,Sequence,binding signal
1,ATCAACCATGAACCATCCGCGCCCGCGCACCTCCTCCTCTCGGAGTCACCTAGTGCAG,8100 fluorescence intensity (a.u.)
2,CCCATTCTTTCACTTTTGACCTTTTTTTATCATTTTGTTTCGGAGTCACCTAGTGCAG,9510 fluorescence intensity (a.u.)
3,GTCGGTGGAGCGGCCCTTTTTATTTCTGTGGGAGGAGGGTCGGAGTCACCTAGTGCAG,9300 fluorescence intensity (a.u.)
4,GGGGTTTATTATTTTCCCGGGTTAAATTGCCACGTAAGCACGGAGTCACCTAGTGCAG,10100 fluorescence intensity (a.u.)
5,TTCGGGTTCAATTTCAGGTTCAGTCGCTTGCTTGGTGCTTCGGAGTCACCTAGTGCAG,8960 fluorescence intensity (a.u.)
6,TTCACAGTGTAGTTGTTTTATTTAGCCAGTATTTTTTTTTCGGAGTCACCTAGTGCAG,8820 fluorescence intensity (a.u.)
7,TCCATCATCGTCGTCTCTGTGTGTGTCTGTGTGTGTGTGTCGGAGTCACCTAGTGCAG,17900 fluorescence intensity (a.u.)
8,AACTCTAATTTACTGTTGGTTGGTGCAATATCAGATGGATCGGAGTCACCTAGTGCAG,8900 fluorescence intensity (a.u.)
9,TTGGTGAGAACAGCCTTATCTCTATCGCTTTACTCTCTCTCGGAGTCACCTAGTGCAG,8150 fluorescence intensity (a.u.)
10,CTCTACTTCTAATGTTCCTTATTTTTTTTCCGAGTTTCTACGGAGTCACCTAGTGCAG,9390 fluorescence intensity (a.u.)
11,TGCGTTTCCCGTCAGCCCTGTCACGCCGCCGCCGGTCGCCCGGAGTCACCTAGTGCAG,12000 fluorescence intensity (a.u.)
12,GACTTTTTATCCAACGTTTGACCATTCGTCTTATTCAAAACGGAGTCACCTAGTGCAG,10300 fluorescence intensity (a.u.)
13,TAGCTAGCTCTTGTACAGGTTTCCTCACCTGCTGTATCGACGGAGTCACCTAGTGCAG,8060 fluorescence intensity (a.u.)
14,AATGTTATTACTATGCCTGGAACGTCACTTATGTATGTCTCGGAGTCACCTAGTGCAG,10500 fluorescence intensity (a.u.)
15,AGGGTGAACAGAAGAAGATGAATCTAACGGGTGGGTCTCACGGAGTCACCTAGTGCAG,10800 fluorescence intensity (a.u.)
16,CTCAACCTCTCGGTCGTCGGCCTCGTCCTCCGGGCCGGCACGGAGTCACCTAGTGCAG,12000 fluorescence intensity (a.u.)
17,AATCTCGTTCCTTGCTGTTGTGACTAGTATCGTTGCCTACCGGAGTCACCTAGTGCAG,10500 fluorescence intensity (a.u.)
18,TTTGTGTGTGTGTTGTTGGTCGGGTGGGGTCGCCGGCGCCCGGAGTCACCTAGTGCAG,20100 fluorescence intensity (a.u.)
19,ACACGCCCGCCCGCCGCCTCCACCGTCTCCGCTCGCCGCGCGGAGTCACCTAGTGCAG,10500 fluorescence intensity (a.u.)
20,TTCGTCTCCGTTTCGTCTTCTTCTTCTTCTTCTTCTTCGGCGGAGTCACCTAGTGCAG,8790 fluorescence intensity (a.u.)
21,GTTATTCAAAACTATAGTTATCTTCCGCCTATTTTTTTATCGGAGTCACCTAGTGCAG,10600 fluorescence intensity (a.u.)
